Test results from PubChem BioAssay (NCI).
About 79,000 compounds went through this panel and 15% of them were active in at least one assay; those are over-represented in the sample as a whole. A number with no mark means an inactive call. Active and inactive are the calls of the source. Cut-off read from the data, not from the text of the source: active = growth inhibition above about 70%; inactive = the rest.

Columns and labels:
[1] = NCI Yeast Anticancer Drug Screen. Data for the rad50 strain (AID 155);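 note: 0% = growth of vehicle-only cultures of the same strain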; conditions: S. cerevisiae rad50 strain growth inhibition, hits give high values
Summary of the method: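 Cells are treated with compound, grown, and their growth is then scored against vehicle-only cultures of the same repair-deficient yeast strain.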

[2] = NCI Yeast Anticancer Drug Screen. Data for the mec2-1 strain (AID 157); conditions: S. cerevisiae mec2-1 strain, hits give high values
Summary of the method: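 Test agents were screened against the mec2-1 yeast strain, with defined DNA repair or cell cycle alteration. Growth was scored as inhibition against vehicle-only controls.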

[3] = NCI Yeast Anticancer Drug Screen. Data for the sgs1 mgt1 strain (AID 161);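 note: 0% = growth of cultures given vehicle only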; conditions: S. cerevisiae sgs1 mgt1 strain, hits give high values
Summary of the method: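 Read-out: growth inhibition vs vehicle controls. Cells: mutant yeast strain deficient in DNA damage repair.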

[4] = NCI Yeast Anticancer Drug Screen. Data for the cln2 rad14 strain (AID 165);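 note: 0% = growth equal to vehicle treated cultures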; conditions: S. cerevisiae cln2 rad14 strain, hits give high values
Summary of the method: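 Growth of compound-exposed yeast (cln2 rad14 genotype) measured and expressed as inhibition relative to vehicle.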

[5] = NCI Yeast Anticancer Drug Screen. Data for the bub3 strain (AID 167); conditions: S. cerevisiae bub3 mutant strain, hits give high values
Summary of the method: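 Part of a panel of yeast mutants defective in DNA damage repair or cell cycle regulation. Each strain is grown with compound, and inhibition is calculated relative to solvent-treated cultures.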

[6] = NCI Yeast Anticancer Drug Screen. Data for the mlh1 rad18 strain (AID 175); conditions: S. cerevisiae mlh1 rad18 strain growth inhibition, hits give high values
Summary of the method: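 In this whole-cell yeast screen, a strain with altered DNA damage repair is challenged with compound, and its growth is measured against matched vehicle-treated controls.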

[7] = at 5.0 µM (retest, dose inferred, filed as 0.5)
[8] = at 50.0 µM (retest, dose inferred, filed as 5.0)

SMILES | growth inhibition [1, 7] | growth inhibition [1, 8] | growth inhibition ([1]; at 50.0 µM) | growth inhibition [2, 7] | growth inhibition [2, 8] | growth inhibition ([2]; at 50.0 µM) | growth inhibition [3, 7] | growth inhibition [3, 8] | growth inhibition ([3]; at 50.0 µM) | growth inhibition [4, 7] | growth inhibition [4, 8] | growth inhibition ([4]; at 50.0 µM) | growth inhibition [5, 7] | growth inhibition [5, 8] | growth inhibition ([5]; at 50.0 µM) | growth inhibition [6, 7] | growth inhibition [6, 8] | growth inhibition ([6]; at 50.0 µM)
CN(C)CCBr | 86% (active) | 95% (active) | 38% | 16% | 92% (active) | 88.1% (active) | 61% | 94% (active) | 92.9% (active) | -1% | 84% (active) | 64.2% | -10% | 81% (active) | 55.6% | 49% | 95% (active) | 96.7% (active)
C#CC(/C=C/Cl)(CC)OC(N)=O (configuration not stated) | 3% | 13% | 1.8% | 4% | 5% | 11.6% | 3% | 5% | -2% | 6% | -7% | 75.8% (active) | 0% | 43% | 55.9% | 9% | 16% | 31.2%
C[CH2][Sn]([CH2]C)[O][Sn]([Cl])([CH2]C)[CH2]C | 51% | 96% (active) | 87.9% (active) | 35% | 97% (active) | 88.3% (active) | 37% | 97% (active) | 87.5% (active) | 19% | 91% (active) | 84% (active) | 39% | 96% (active) | 83.3% (active) | 75% (active) | 97% (active) | 86.7% (active)
O=P(c1ccccc1)(c1ccccc1)c1ccccc1.[Cl][Sn]([c]1ccccc1)([c]1ccccc1)[c]1ccccc1 | 99% (active) | 98% (active) | 99.6% (active) | 97% (active) | 98% (active) | 99.7% (active) | 99% (active) | 99% (active) | 99.7% (active) | 99% (active) | 98% (active) | 99.1% (active) | 99% (active) | 98% (active) | 99.3% (active) | 99% (active) | 99% (active) | 99.5% (active)
O=P(Oc1ccccc1)(Oc1ccccc1)Oc1ccccc1Cl | 5% | 0% | 29.4% | 3% | -8% | 0.05% | -4% | 4% | 13.6% | 0% | -14% | -6.1% | 2% | 28% | 66.5% | -13% | -3% | 51.6%
CC(=O)C(CN1CCOCC1)C(c1ccccc1)c1c(O)c2ccccc2oc1=O (configuration not stated) | 7% | 73% (active) | -1.6% | 5% | 75% (active) | -12.3% | 3% | 80% (active) | 9.4% | 5% | 79% (active) | 0.25% | 22% | 83% (active) | 21.9% | 6% | 81% (active) | -13.5%
[N-]=[N+]=NS(=O)(=O)c1ccccc1S(=O)(=O)N=[N+]=[N-] | 13% | 99% (active) | 99.2% (active) | 8% | 100% (active) | 92.6% (active) | 9% | 99% (active) | 99.8% (active) | 67% | 99% (active) | 74.8% (active) | -2% | 97% (active) | 49.1% | 18% | 99% (active) | 99.6% (active)
C[CH2][Pb]([CH2]C)([CH2]C)[O]C(=O)COc1ccc(Cl)cc1Cl | 29% | 84% (active) | 91.5% (active) | 14% | 89% (active) | 95.1% (active) | 3% | 94% (active) | 95% (active) | 2% | 91% (active) | 85.7% (active) | -4% | 95% (active) | 95.6% (active) | 29% | 96% (active) | 97% (active)
O=C1C=CC(=O)C(Cl)=C1 | 10% | 96% (active) | 92.2% (active) | 3% | 73% (active) | 96% (active) | 10% | 98% (active) | 96.2% (active) | 6% | 56% | 91.4% (active) | 16% | 97% (active) | 95% (active) | 5% | 98% (active) | 95.5% (active)
